Records with an inconclusive call do not appear. Calls of active or inactive are those of the source. Calls come from the whole dose curve; as a rule, active = well fitted cell-killing curve with a large enough effect; inconclusive = small, poorly fitted or top-dose-only effect, or effect the other way; inactive = no such curve, though single readings can be large or run the other way.
system: HeLa; experiment: Confirmatory qHTS for gynecologic anti-cancer compounds from libraries of approved drugs and bioactive compounds; conditions: gynecologic cancer cell panel viability, ATPlite luminescence, 48 h; series mostly up to 57.6 µM; note: nearly all actives have a fitted effect of over 55% in size
Summary of the method: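 Cells (1,000/well) plated 16 h, then exposed 48 h at 37 °C to 11 concentrations (1:3) from 57.5 uM to 0.977 nM. Viability by ATPlite luminescence after 15 min; IC50 derived, with HEK 293T used for selectivity index.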
Potency is the fitted concentration of half-maximal effect.

Row | Compound | Potency
1 | OCc1ccc(-c2ccc(-c3ccc(CO)s3)o2)s1 | inactive
2 | CCCCc1oc2ccccc2c1C(=O)c1cc(I)c(OCCN(CC)CC)c(I)c1 | 50.1 µM (active)
3 | COC(=O)c1ccc2c(C(=Nc3ccc(N(C)C(=O)CN4CCN(C)CC4)cc3)c3ccccc3)c(O)[nH]c2c1 | 24.3 µM (active)
4 | CCC1C(=O)N(C)c2cnc(Nc3ccc(C(=O)NC4CCC(N5CCN(CC6CC6)CC5)CC4)cc3OC)nc2N1C(C)C (stereo unspecified) | 0.0385 µM (active)
5 | COc1cccc2c1C(=O)c1c(O)c3c(c(O)c1C2=O)C[C@@](O)(C(=O)CO)C[C@@H]3O[C@H]1C[C@H](N)[C@H](O)[C@H](C)O1 | 6.85 µM (active)
6 | CC(C)C[C@H](NC(=O)[C@H](Cc1ccccc1)NC(=O)c1cnccn1)B(O)O | 6.11 µM (active)
7 | CC(C)c1nn(-c2c(Cl)cccc2Cl)c2nc(Cc3ccc(OCCO)cc3)[nH]c(=O)c12 | 0.122 µM (active)
8 | CC(=O)O[C@H]1C(=O)[C@@]2(C)[C@H]([C@H](OC(=O)c3ccccc3)[C@]3(O)C[C@H](OC(=O)[C@H](O)[C@@H](NC(=O)c4ccccc4)c4ccccc4)C(C)=C1C3(C)C)[C@]1(OC(C)=O)CO[C@@H]1C[C@@H]2O | 0.0163 µM (active)
9 | Nc1nc(=S)c2[nH]cnc2[nH]1 | 2.43 µM (active)
10 | Cc1ccc(C(=O)Nc2ccc(CN3CCN(C)CC3)c(C(F)(F)F)c2)cc1C#Cc1cnc2cccnn12 | 1.72 µM (active)
11 | CN1CCN(c2ccc(OC(F)(F)F)c(Nc3ncc4c(n3)-c3c(c(C(N)=O)nn3CCO)CC4)c2)CC1 | 0.0611 µM (active)
12 | CC1=C(/C=C/C(C)=C/C=C/C(C)=C/C(=O)Nc2ccc(O)cc2)C(C)(C)CCC1 | 24.3 µM (active)
13 | O=C(NOCC1CC1)c1ccc(F)c(F)c1Nc1ccc(I)cc1Cl | 9.68 µM (active)
14 | Nc1ccccc1NC(=O)c1ccc(CNc2nccc(-c3cccnc3)n2)cc1 | 1.53 µM (active)
15 | Cc1nc(N)ncc1-c1nc(N2CCOCC2)c2sc(C(C)(C)O)cc2n1 | 1.72 µM (active)
16 | CN(C)C/C=C/C(=O)Nc1cc2c(Nc3ccc(F)c(Cl)c3)ncnc2cc1OC1CCOC1 (stereo unspecified) | 24.3 µM (active)
17 | COc1cc(Nc2ncc(F)c(Nc3ccc4c(n3)N(COP(=O)(O)O)C(=O)C(C)(C)O4)n2)cc(OC)c1OC | 1.72 µM (active)
18 | Cc1cc(C(C)Nc2ccccc2C(=O)O)c2nc(N3CCOCC3)cc(=O)n2c1 (stereo unspecified) | 17.2 µM (active)

Row | Compound | Potency
19 | NC(=O)Nc1cc(-c2cccc(F)c2)sc1C(=O)NC1CCCNC1 (stereo unspecified) | 1.22 µM (active)
20 | O=c1c(-c2ccc(O)cc2)coc2cc(O)cc(O)c12 | 12.2 µM (active)
21 | CC(C)(C(=O)NCC(F)(F)C(F)(F)F)C(=O)NC1C(=O)Nc2ccccc2-c2ccccc21 (stereo unspecified) | 6.11 µM (active)
22 | CN1CCN(CCOc2cc(OC3CCOCC3)c3c(Nc4c(Cl)ccc5c4OCO5)ncnc3c2)CC1 | inactive
23 | Cc1nc2ccc(CN(C)c3ccc(C(=O)NC(CCC(=O)O)C(=O)O)s3)cc2c(=O)[nH]1 (stereo unspecified) | 0.0544 µM (active)
24 | CCCCN(CCCC)CC(O)c1cc(Cl)cc2c1-c1ccc(Cl)cc1/C2=C/c1ccc(Cl)cc1 (stereo unspecified) | inactive
25 | CCS(=O)(=O)c1cccc(-c2cc(C(=O)NC3CCN(C)CC3)c(C)c3[nH]c4ncc(C)cc4c23)c1 | 0.476 µM (active)
26 | O=C1Cc2cc(CCN3CCN(c4nsc5ccccc45)CC3)c(Cl)cc2N1 | inactive
27 | O=C(c1ccc(F)c(F)c1Nc1ccc(I)cc1F)N1CC(O)([C@@H]2CCCCN2)C1 | 21.7 µM (active)
28 | Cn1cc(-c2[nH]c3cc(NC(=O)[C@H](N)C4CCCCC4)cc4c3c2C=NNC4=O)cn1 | 1.72 µM (active)
29 | CC(C)Nc1cc(-c2c[nH]c(C(=O)N[C@H](CO)c3cccc(Cl)c3)c2)c(Cl)cn1 | 21.7 µM (active)
30 | CN(C)CCC(CSc1ccccc1)Nc1ccc(S(=O)(=O)NC(=O)c2ccc(N3CCN(Cc4ccccc4-c4ccc(Cl)cc4)CC3)cc2)cc1[N+](=O)[O-] (stereo unspecified) | 19.3 µM (active)
31 | CCn1cc(-c2ccnc3[nH]c(-c4cccc(CN(C)C)c4)cc23)c(-c2ccc(NC(=O)N(C)C)cc2)n1 | 2.98 µM (active)
32 | Cc1ccc(C(=O)N(CCCN)C(c2oc3cc(Cl)ccc3c(=O)c2Cc2ccccc2)C(C)C)cc1 (stereo unspecified) | 0.0137 µM (active)
33 | COc1cc2c(Nc3ccc(NC(=O)c4ccccc4)cc3)ncnc2cc1OCCCN1CCOCC1 | 21.7 µM (active)
34 | CC[C@@]1(O)C(=O)OCc2c1cc1n(c2=O)Cc2c-1nc1ccccc1c2/C=N/OC(C)(C)C | 7.69 µM (active)
35 | Cc1ccc(C(=O)Nc2cccc(C(F)(F)F)c2)cc1-c1ccc2nc(NCCN3CCOCC3)ncc2c1 | 7.69 µM (active)
36 | CC[C@@]1(O)C(=O)OCc2c1cc1n(c2=O)Cc2cc3c(CN(C)C)c(O)ccc3nc2-1 | 8.63 µM (active)

Source: PubChem BioAssay AID1345085 (National Center for Advancing Translational Sciences (NCATS), 2018)
